In assay [1] the target is T1, Ephrin type-B receptor 1 (Homo sapiens) (UniProt P54762).
T1 sequence (whole entry): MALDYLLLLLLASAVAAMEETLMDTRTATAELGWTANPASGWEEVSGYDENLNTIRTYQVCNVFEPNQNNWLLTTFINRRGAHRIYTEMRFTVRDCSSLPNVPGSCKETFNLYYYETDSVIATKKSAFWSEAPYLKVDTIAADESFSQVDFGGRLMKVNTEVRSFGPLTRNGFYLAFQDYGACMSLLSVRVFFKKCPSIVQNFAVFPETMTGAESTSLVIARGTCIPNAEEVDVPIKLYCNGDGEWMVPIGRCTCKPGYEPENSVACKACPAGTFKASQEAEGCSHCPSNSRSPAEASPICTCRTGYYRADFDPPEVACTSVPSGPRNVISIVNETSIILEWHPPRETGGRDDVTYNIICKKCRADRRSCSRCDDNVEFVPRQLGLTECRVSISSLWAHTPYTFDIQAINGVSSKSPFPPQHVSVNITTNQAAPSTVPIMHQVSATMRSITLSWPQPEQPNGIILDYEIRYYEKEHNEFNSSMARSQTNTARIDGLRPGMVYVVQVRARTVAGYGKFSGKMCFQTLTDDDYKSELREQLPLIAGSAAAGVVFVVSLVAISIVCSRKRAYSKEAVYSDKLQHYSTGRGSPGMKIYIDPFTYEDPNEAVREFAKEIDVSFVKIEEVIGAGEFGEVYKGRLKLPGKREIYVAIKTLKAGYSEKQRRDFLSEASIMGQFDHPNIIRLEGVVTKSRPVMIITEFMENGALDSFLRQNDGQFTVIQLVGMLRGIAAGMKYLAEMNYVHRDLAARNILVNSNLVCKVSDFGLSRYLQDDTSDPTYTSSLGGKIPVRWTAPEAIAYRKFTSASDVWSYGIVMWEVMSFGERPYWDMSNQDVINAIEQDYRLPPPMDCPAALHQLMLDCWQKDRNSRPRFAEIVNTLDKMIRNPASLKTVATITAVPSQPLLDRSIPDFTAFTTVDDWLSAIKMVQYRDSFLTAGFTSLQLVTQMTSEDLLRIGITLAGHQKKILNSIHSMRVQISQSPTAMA
To be noted: at 10 µM.

For assay [2], the target named is T2, Ephrin type-B receptor 2 (Homo sapiens) (UniProt P29323).
T2 sequence (whole entry): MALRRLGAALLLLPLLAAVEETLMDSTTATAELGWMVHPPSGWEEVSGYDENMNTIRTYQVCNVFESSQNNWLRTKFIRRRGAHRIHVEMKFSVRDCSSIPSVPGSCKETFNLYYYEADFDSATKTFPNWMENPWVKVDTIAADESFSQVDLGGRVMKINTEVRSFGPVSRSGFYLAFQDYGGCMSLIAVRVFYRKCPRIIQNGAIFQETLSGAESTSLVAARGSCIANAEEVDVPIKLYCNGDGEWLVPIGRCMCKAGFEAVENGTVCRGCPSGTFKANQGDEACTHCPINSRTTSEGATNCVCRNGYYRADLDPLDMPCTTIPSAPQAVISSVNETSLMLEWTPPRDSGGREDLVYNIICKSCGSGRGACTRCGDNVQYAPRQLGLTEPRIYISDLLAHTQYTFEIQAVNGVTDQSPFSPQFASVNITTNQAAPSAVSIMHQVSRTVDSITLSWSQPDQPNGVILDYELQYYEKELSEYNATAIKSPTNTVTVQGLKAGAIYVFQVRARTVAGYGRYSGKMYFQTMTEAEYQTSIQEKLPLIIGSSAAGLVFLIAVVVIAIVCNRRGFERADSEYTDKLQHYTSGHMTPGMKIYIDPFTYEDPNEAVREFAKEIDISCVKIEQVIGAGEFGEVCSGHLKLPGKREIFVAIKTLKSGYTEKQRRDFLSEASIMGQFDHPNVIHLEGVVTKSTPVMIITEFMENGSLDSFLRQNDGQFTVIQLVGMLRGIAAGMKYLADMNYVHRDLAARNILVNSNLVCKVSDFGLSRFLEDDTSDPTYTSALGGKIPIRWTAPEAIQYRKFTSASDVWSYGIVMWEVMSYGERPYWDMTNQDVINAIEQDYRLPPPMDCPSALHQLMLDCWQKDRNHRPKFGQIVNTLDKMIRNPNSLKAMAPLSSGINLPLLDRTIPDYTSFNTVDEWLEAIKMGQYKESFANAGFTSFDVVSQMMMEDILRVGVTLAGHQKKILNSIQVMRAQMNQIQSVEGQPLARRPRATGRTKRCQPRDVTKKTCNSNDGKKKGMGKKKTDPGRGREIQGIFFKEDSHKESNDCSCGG
The following applies: at 1 µM.

The target of assay [3] is T2, Ephrin type-B receptor 2 (Homo sapiens). The following applies: at 10 µM.
Assay [4] deals with T3, Ephrin type-B receptor 3 (Homo sapiens) (UniProt P54753).
T3 sequence (whole entry): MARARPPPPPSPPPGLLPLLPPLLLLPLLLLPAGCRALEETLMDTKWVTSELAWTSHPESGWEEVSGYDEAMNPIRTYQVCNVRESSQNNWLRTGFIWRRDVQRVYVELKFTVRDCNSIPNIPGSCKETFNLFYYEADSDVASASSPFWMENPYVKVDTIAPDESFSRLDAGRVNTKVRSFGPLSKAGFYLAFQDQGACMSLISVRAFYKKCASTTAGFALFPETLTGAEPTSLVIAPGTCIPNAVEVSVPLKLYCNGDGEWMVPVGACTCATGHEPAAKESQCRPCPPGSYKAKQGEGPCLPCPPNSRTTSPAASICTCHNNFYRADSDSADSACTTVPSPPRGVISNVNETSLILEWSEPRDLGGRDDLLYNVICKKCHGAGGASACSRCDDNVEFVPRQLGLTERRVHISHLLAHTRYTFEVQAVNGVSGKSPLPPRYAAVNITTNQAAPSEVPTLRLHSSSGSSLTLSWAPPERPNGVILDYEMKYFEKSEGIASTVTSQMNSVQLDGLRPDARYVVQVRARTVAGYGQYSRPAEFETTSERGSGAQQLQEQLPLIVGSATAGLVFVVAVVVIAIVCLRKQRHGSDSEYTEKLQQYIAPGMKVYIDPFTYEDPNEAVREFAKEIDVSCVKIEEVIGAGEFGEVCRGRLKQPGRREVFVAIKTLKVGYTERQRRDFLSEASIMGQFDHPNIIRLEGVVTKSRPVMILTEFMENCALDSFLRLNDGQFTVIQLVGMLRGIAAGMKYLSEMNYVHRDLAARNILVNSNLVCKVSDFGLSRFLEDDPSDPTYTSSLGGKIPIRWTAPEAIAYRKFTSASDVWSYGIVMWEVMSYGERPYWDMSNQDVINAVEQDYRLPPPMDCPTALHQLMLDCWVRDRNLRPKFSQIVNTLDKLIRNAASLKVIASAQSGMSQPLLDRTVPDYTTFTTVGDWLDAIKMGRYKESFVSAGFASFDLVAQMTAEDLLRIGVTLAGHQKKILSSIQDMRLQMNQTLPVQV
To be noted: at 1 µM.

Assay [5] addresses T3, Ephrin type-B receptor 3 (Homo sapiens). The following applies: at 10 µM.
Assay [6] addresses T4, Ephrin type-B receptor 4 (Homo sapiens) (UniProt P54760).
T4 sequence (whole entry): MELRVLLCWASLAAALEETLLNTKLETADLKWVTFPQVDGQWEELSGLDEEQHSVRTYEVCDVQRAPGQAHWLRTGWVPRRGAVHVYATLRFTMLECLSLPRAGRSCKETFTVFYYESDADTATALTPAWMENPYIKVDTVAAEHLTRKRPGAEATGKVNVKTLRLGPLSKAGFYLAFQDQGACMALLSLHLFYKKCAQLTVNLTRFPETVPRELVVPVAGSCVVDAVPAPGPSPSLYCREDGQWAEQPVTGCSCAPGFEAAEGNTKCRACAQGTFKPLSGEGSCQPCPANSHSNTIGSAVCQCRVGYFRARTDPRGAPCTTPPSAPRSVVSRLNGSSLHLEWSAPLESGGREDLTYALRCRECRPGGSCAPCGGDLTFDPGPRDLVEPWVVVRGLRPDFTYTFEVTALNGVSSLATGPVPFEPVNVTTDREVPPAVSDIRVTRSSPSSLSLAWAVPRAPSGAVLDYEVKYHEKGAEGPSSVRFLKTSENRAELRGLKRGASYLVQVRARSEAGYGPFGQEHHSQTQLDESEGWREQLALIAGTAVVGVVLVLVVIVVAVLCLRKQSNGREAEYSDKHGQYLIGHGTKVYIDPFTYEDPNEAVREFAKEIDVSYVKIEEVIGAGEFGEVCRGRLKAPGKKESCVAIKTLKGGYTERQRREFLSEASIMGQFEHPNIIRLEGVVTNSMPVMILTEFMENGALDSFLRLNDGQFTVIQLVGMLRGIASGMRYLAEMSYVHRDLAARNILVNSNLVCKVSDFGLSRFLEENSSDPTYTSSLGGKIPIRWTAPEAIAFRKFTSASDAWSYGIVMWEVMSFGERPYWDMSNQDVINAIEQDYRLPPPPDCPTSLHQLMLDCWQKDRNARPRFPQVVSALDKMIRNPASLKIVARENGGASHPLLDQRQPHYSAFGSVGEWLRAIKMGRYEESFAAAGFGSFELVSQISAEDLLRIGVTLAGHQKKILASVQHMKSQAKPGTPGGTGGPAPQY
The following applies: at 1 µM.

Assay [7] has as its target T4, Ephrin type-B receptor 4 (Homo sapiens). The following applies: at 10 µM.
Assay [8] addresses Receptor tyrosine-protein kinase erbB-4 (Homo sapiens) (UniProt Q15303). The following applies: at 1 µM.
For assay [9] the target is unchanged. To be noted: at 10 µM.
Assay [10] deals with Focal adhesion kinase 1 (Homo sapiens) (UniProt Q05397). The following applies: at 1 µM.
Chain of Focal adhesion kinase 1 (Homo sapiens) (Q05397 2-1052 limits assumed): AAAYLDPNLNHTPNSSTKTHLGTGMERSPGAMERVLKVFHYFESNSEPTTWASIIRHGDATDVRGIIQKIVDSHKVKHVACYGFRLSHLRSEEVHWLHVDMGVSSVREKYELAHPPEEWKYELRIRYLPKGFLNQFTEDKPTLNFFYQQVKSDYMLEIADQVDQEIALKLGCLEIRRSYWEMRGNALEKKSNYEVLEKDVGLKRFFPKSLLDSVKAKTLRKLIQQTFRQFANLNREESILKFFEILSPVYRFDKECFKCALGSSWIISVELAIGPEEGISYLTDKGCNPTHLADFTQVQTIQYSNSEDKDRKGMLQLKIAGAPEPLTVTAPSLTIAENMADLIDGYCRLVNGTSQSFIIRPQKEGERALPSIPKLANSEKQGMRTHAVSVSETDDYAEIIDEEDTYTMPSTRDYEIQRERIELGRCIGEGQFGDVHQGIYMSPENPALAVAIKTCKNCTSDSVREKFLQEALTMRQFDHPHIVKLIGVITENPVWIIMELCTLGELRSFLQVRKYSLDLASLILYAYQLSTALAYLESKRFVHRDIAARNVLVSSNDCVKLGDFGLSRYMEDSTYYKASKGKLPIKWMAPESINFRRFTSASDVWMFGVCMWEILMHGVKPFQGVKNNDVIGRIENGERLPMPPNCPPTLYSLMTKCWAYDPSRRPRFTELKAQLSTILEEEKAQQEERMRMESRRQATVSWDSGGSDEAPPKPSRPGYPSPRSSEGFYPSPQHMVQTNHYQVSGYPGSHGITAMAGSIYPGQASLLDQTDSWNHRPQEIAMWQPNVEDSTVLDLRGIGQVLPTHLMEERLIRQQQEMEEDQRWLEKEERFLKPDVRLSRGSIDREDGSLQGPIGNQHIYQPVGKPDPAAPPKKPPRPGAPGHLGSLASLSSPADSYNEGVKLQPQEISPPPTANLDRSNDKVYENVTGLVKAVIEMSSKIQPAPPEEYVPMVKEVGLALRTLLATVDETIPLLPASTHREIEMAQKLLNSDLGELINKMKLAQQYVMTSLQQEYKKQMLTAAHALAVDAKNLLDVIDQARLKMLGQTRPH

Chain of Receptor tyrosine-protein kinase erbB-4 (Homo sapiens) (Q15303 whole entry): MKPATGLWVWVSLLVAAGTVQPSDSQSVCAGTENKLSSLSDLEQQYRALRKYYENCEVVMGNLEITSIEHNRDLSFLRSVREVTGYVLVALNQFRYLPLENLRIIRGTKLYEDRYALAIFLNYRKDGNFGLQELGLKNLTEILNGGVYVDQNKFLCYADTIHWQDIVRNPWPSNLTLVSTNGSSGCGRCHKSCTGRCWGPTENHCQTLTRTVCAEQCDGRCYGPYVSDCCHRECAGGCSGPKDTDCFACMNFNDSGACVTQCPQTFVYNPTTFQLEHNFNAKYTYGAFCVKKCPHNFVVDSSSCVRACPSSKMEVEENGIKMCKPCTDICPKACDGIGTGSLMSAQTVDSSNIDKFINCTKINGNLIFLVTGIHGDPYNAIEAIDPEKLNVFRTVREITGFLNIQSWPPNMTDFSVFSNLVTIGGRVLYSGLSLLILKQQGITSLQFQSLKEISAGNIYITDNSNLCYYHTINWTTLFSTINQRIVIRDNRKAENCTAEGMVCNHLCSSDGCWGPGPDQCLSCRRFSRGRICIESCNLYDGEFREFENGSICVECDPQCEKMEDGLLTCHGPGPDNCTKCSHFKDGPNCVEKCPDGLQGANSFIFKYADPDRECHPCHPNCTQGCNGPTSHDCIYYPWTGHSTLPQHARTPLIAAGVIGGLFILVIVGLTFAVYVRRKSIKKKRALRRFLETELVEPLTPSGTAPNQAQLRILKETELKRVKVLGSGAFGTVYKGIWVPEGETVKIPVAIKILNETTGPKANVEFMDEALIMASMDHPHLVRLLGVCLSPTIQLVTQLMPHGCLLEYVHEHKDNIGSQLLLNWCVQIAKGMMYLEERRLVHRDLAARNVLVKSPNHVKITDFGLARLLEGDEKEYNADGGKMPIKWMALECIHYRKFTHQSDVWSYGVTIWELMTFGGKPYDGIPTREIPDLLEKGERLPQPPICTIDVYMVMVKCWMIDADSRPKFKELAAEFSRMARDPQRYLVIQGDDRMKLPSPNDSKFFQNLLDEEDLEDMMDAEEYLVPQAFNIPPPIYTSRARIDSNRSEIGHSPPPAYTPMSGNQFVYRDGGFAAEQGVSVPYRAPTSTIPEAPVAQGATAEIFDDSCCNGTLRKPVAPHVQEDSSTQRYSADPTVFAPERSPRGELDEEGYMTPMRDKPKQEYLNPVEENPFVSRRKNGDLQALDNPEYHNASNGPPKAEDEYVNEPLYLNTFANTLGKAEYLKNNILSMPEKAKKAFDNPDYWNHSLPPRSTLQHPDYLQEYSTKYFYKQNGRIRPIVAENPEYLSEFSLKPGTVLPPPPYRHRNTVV

In the case of `CC(=O)O/N=C1\C(=C2\C(=O)Nc3cc(Br)ccc32)Nc2ccccc21`, the residual activity in assay [1] is 47%; in assay [2], 103%; in [3], 60%; in [4] it was 107% (inactive); in [5], 107%; in assay [6], 71%. Besides, the residual activity in [7] stood at 65%; in assay [8], 96%; in assay [9], 90%; in assay [10], 95%.

In general, residual activity refers to the signal under treatment as a percentage of the control signal.

The values are drawn from ChEMBL document CHEMBL2218924, “A broad activity screen in support of a chemogenomic map for kinase signalling research and drug discovery” (Biochem J, 2013).
